High-throughput results as filed in PubChem BioAssay.
Platelet DG rel – inhibitors of platelet dense granule secretion, primary screen, cell-based, MLPCN, human platelets | human platelet-rich plasma, SFLLRN dense granule ATP release, luminescence | AID 1663, 2009 | 0.22% of 300,000 active | inhibition, %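 (compounds screened at 7.5 µM in platelet-rich plasma)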;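 active = mean replicate score, as percent of positive control, at or above 50; inconclusive = mean below 50 but at least one replicate at or above 50; inactive = mean and every replicate below 50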
PolyA inhibitor – polyadenylation inhibitors in yeast reporter cells, primary screen, luminescence, S. cerevisiae; S. cerevisiae SKY197-pL101 polyadenylation reporter, beta-gal luminescence; efflux-impaired pdr1/pdr3 knockout yeast; score 100 = 6 SD above DMSO; activity score, % at 12 µM; 0.02% of 300,000 active; AID 1875, 2009;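 active = lowest replicate activity score at least 50, where 100 means six control SD above control mean; inconclusive = lowest score under 50 but half or more replicates reach 50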;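 also: yeast exposed to compound for 9 h at 30 °C; higher score means more reporter readthrough which indicates perturbed polyadenylation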
AHR act – AHR activators, primary screen, cell-based, luminescence, luciferase reporter, human; AHR-responsive luciferase reporter cells; activation, % at 5 µM; 2.5% of 320,000 active; AID 2796, 2010; in the data active = activation above about 47%;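 also: 0% = vehicle wells and 100% = reference agonist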
p-CIP stab down – p/CIP-EGFP fusion destabilizers, primary screen, fluorescence, F442A cells; 0.01% of 290,000 active; decrease of EGFP signal, % at 10 µM; 16 h;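 active = EGFP signal decrease of at least 30% at 10 µM or well 3 SD below plate mean, unless failing retest; inactive = the rest, including hits failing retest or dose response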
Target sequence (Q05BA5 1-1403): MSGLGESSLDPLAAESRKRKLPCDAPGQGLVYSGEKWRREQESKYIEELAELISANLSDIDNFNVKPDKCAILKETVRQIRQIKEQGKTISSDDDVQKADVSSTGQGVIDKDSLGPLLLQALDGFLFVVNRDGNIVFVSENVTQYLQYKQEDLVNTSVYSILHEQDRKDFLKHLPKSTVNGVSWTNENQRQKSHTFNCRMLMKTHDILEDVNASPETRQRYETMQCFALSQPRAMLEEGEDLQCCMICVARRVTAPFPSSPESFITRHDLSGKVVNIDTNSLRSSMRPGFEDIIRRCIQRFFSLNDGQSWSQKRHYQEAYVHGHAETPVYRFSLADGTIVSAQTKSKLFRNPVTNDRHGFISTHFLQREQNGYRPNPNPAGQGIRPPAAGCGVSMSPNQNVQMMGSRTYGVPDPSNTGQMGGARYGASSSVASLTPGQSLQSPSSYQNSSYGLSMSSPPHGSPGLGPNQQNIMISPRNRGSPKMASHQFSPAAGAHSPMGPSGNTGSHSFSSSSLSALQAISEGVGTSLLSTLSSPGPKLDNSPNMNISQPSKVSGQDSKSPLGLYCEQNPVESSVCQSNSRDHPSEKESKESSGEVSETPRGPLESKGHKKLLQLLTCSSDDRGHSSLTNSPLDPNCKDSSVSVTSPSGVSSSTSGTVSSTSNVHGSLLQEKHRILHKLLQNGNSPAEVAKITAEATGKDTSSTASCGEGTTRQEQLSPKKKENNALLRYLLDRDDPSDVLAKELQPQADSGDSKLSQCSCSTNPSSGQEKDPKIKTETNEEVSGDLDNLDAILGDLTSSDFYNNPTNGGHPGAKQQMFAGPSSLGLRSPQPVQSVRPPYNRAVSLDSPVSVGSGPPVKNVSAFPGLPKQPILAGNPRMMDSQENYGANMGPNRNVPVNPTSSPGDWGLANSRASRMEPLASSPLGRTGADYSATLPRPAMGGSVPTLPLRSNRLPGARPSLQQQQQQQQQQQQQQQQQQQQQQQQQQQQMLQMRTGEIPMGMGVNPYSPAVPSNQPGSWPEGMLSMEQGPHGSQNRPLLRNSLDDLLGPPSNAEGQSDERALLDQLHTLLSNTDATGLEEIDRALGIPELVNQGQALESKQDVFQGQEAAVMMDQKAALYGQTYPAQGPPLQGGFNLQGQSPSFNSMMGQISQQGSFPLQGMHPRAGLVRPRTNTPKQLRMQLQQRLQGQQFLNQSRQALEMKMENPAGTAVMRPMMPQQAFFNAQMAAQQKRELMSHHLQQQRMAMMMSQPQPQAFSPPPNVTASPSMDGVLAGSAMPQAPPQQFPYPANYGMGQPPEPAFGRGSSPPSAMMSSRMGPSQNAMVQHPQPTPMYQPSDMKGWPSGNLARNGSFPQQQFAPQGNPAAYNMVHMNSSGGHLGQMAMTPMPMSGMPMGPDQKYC
HIF activator – HIF pathway transcriptional activators, primary screen, cell-based, U2OS HRE-luciferase, luminescence. activation, % at 7.5 µM (by protocol). U2OS HRE-luciferase reporter; normalized: DMSO 0%, desferrioxamine 100%. 0.32% of 300,000 active;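 active = mean activation of at least 10% of the iron chelator positive control signal, with at least half of replicates also reaching 10%; inconclusive = mean and replicate majority disagree about reaching 10%; inactive = mean and most replicates under 10%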
AHR act confirm – AHR activators, confirmation, cell-based, luminescence, luciferase reporter, human; shares compounds with AHR act; human cells, AHR-responsive luciferase reporter; activation, % at 9 µM; 87% of 2,300 active; AID 2845, 2010; in the data active = activation above about 49%;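 also: HepG2 hepatoma cells carrying a DRE-driven firefly luciferase reporter; 0% = vehicle wells and 100% = reference agonist wells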
PXR counter – human PXR activators, counter-screen for AHR activator project, cell-based, luciferase luminescence; activation, % at 11.6 µM; 88% of 2,300 active; cell-based PXR reporter; shares compounds with AHR act; AID 434939, 2010; in the data active = activation above about 11%;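 also: human hepatoma DPX-2 cells expressing full-length human PXR; 0% = DMSO and 100% = reference agonist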
Active calls of the source: *. Only some compounds are listed: those with a hit (about 2.8% of all), similar ones and a draw of the others.

What do the screens show for `N/C(=N\c1nc2ccccc2o1)NC(=O)c1ccccc1F`?
Platelet DG rel: -13.6; PolyA inhibitor: -27.4; AHR act: 103.7*; p-CIP stab down: 13.0; HIF activator: 3.4; AHR act confirm: 167.1*; PXR counter: 14.6*

What do the screens show for `Cc1nc(N2N=C3/C(=C/c4ccc(F)cc4)CCCC3C2c2ccc(F)cc2)sc1C(=O)N(C)C` (stereo unspecified)?
Platelet DG rel: 9.2; PolyA inhibitor: -3.5; AHR act: 92.0*; p-CIP stab down: 2.2; HIF activator: -0.3; AHR act confirm: 93.0*; PXR counter: 114.7*

What do the screens show for `Cc1ccccc1OCC(=O)Nc1nnc(C2CC2)s1`?
AHR act: -2.0

How did CCN(c1ccccc1)S(=O)(=O)c1ccc(Cl)c(NC(=O)COC(=O)c2ccc(O)cc2)c1 do in these assays?
Platelet DG rel: -2.3; PolyA inhibitor: -4.1; AHR act: 1.3; p-CIP stab down: -12.4; HIF activator: -0.4

Results for CCOC(=O)N1CCN(CC(=O)N2c3ccccc3Sc3ccccc32)CC1 ?
Platelet DG rel: -3.9; PolyA inhibitor: -7.0; AHR act: -0.4; p-CIP stab down: -8.4; HIF activator: -0.8

How did Nc1nc(Nc2cccc(F)c2)nc2ccccc12 do in these assays?
Platelet DG rel: 32.6; PolyA inhibitor: 12.9; AHR act: 82.6*; p-CIP stab down: 3.1; HIF activator: 6.2; AHR act confirm: 75.4*; PXR counter: 35.3*

How did Cc1sc(NC(=O)CSc2nc(N)n(CC(=O)c3ccccc3)n2)c(C#N)c1C do in these assays?
Platelet DG rel: 2.1; PolyA inhibitor: -3.6; AHR act: 0.6; p-CIP stab down: 4.3; HIF activator: 0.1

What do the screens show for `O=C(O)c1cc2ccccc2c2cc(Br)ccc12`?
Platelet DG rel: 1.9; PolyA inhibitor: -2.4; AHR act: 1.4; p-CIP stab down: -0.7; HIF activator: 0.2

How did N#CCC1c2ccccc2CCN1C(=O)Nc1cccc(C(F)(F)F)c1 (stereo unspecified) do in these assays?
Platelet DG rel: 0.9; PolyA inhibitor: 9.0; AHR act: 10.6; p-CIP stab down: -5.5; HIF activator: -0.2

What do the screens show for `NC1=NC2(CCCCC2)N=C(Nc2ccc(F)cc2F)N1`?
Platelet DG rel: 0.0; PolyA inhibitor: 1.6; AHR act: 0.0; p-CIP stab down: 0.7; HIF activator: -0.5

Results for O=[N+]([O-])c1cccc(NC(=S)Nc2nc(-c3ccccc3Cl)cs2)c1 ?
Platelet DG rel: -25.1; PolyA inhibitor: -16.7; AHR act: 86.9*; p-CIP stab down: -10.2; HIF activator: 0.5; AHR act confirm: 56.3*; PXR counter: 22.7*

How did O=C(Nc1nccs1)c1csc2c1CCCC2 do in these assays?
Platelet DG rel: 0.5; PolyA inhibitor: -26.6; AHR act: 84.2*; p-CIP stab down: 8.8; HIF activator: -6.1; AHR act confirm: 121.1*; PXR counter: 25.0*

What do the screens show for `NC(=O)CC(NC(=O)Cc1cccc2ccccc12)c1ccc(NCCc2ccccc2F)c([N+](=O)[O-])c1` (stereo unspecified)?
Platelet DG rel: -2.4; PolyA inhibitor: 8.2; AHR act: -0.6; p-CIP stab down: -0.2; HIF activator: 0.3

Results for CC(=O)Nc1ccc(S(=O)(=O)N2CCC(C(=O)NCc3ccncc3)CC2)cc1 ?
Platelet DG rel: 0.0; PolyA inhibitor: 12.0; AHR act: -0.2; p-CIP stab down: 0.8; HIF activator: -0.6

What do the screens show for `CC(C)n1cnc2c(Nc3ccc(F)c(Cl)c3)nc(NCCO)nc21`?
Platelet DG rel: 0.5; PolyA inhibitor: 7.3; AHR act: 92.5*; p-CIP stab down: 3.7; HIF activator: -1.1; AHR act confirm: 69.0*; PXR counter: 135.0*

What do the screens show for `Cc1cc2n(n1)C(c1ccc3c(c1)OCO3)Nc1ccccc1-2` (stereo unspecified)?
Platelet DG rel: 4.3; PolyA inhibitor: -9.2; AHR act: 95.6*; p-CIP stab down: -0.2; HIF activator: 1.8; AHR act confirm: 90.9*; PXR counter: 41.7*

Results for Cc1cc(C)c(OCC(=O)NCC2COc3ccccc3O2)c(C)c1 (stereo unspecified) ?
AHR act: 5.3

What do the screens show for `COCCN(C(=O)c1sc2ccccc2c1Cl)c1c(N)n(CC(C)C)c(=O)[nH]c1=O`?
AHR act: 0.3

Results for CC(OC(=O)c1nc(Cl)ccc1Cl)C(=O)Nc1ccccc1F (stereo unspecified) ?
Platelet DG rel: -1.7; PolyA inhibitor: -5.0; AHR act: 6.4; HIF activator: 0.1

How did CC(C)N(Cc1ccccc1)C(=O)COC(=O)c1ccc(O)cc1 do in these assays?
AHR act: 0.8

How did Cc1ccc(C)c(NC(=O)CN(C)C(=O)C2CCN(C(=O)Nc3ccccc3)CC2)c1 do in these assays?
Platelet DG rel: -6.9; PolyA inhibitor: 7.6; AHR act: -1.5; HIF activator: 0.1

How did O=C1/C(=C\Nc2ccc(OC(F)(F)F)cc2)CCN1c1ncccn1 do in these assays?
Platelet DG rel: 8.8; PolyA inhibitor: -13.8; AHR act: 5.8; p-CIP stab down: 2.6; HIF activator: 0.7

How did O=C(COC(=O)CC1CCCC1)Nc1cc2c(cc1Cl)C(=O)c1ccccc1C2=O do in these assays?
Platelet DG rel: 5.0; PolyA inhibitor: -2.1; AHR act: 117.4*; p-CIP stab down: -6.0; HIF activator: 3.9; AHR act confirm: 139.3*; PXR counter: 16.5*

Results for COC(=O)N/N=C/c1cn(Cc2ccccc2Cl)c2ccccc12 ?
Platelet DG rel: -49.7; PolyA inhibitor: -18.0; AHR act: 83.4*; p-CIP stab down: 0.9; HIF activator: -0.6; AHR act confirm: 64.5*; PXR counter: 69.6*

Results for Cc1ccc(C2NC(=O)c3ccccc3N2)s1 (stereo unspecified) ?
Platelet DG rel: -20.5; PolyA inhibitor: 5.0; AHR act: 99.8*; p-CIP stab down: -0.2; HIF activator: 3.7; AHR act confirm: 90.5*; PXR counter: 19.0*

Results for Cc1ccccc1NS(=O)(=O)c1ccc2oc(=O)ccc2c1 ?
Platelet DG rel: 1.8; PolyA inhibitor: -20.7; AHR act: 2.5; p-CIP stab down: 6.1; HIF activator: 0.8

How did Clc1ccc2c(c1)C(c1cccs1)=NNC(c1cccnc1)=N2 do in these assays?
Platelet DG rel: -3.7; PolyA inhibitor: 0.9; AHR act: 104.8*; p-CIP stab down: -6.0; HIF activator: 0.1; AHR act confirm: 55.9*; PXR counter: 49.6*

Results for CCCCn1c(N)c(N(CC)C(=O)c2ccccc2F)c(=O)[nH]c1=O ?
Platelet DG rel: 2.5; PolyA inhibitor: 1.1; AHR act: 0.7; p-CIP stab down: -4.9; HIF activator: 0.2
